# Publication PMC7862700, “An all-to-all approach to the identification of sequence-specific readers for epigenetic DNA modifications on cytosine”
# Tests used:
# Test in all cases: DAPPL (digital affinity profiling via proximity ligation, sequencing); 10 mM Tris-HCl pH 7.5, 50 mM NaCl, 1 mM DTT, 4% glycerol, room temperature, 30 min; GST-TFs on glutathione beads, 16-mer random dsDNA library, 0.1% formaldehyde crosslink after washing; high values mean tight binding
# FLI1 = target: T1, FLI1 (Homo sapiens, UniProt Q01543 1-452); settings: protein: recombinant; tags: N-terminal GST; dsDNA, one strand shown
# T1 sequence: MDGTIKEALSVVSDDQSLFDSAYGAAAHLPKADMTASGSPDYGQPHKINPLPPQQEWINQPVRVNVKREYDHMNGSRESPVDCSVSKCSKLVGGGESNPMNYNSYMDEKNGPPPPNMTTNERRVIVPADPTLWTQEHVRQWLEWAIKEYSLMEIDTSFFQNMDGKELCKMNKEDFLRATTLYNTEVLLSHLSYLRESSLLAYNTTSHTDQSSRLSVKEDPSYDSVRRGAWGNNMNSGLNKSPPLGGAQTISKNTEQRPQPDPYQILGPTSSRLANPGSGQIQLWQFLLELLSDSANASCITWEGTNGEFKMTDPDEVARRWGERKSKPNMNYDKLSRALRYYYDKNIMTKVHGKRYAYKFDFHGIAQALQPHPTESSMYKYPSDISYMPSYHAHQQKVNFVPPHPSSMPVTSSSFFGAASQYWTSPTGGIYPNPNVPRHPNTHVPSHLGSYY
# Procedure, shortened: (§1)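 A tag-only sample was pooled with DNA-barcoded human transcription factors that had been expressed in yeast as GST fusions and captured on glutathione beads. The pools were incubated for 30 min at room temperature with 200 nmole of a random double-stranded 16-mer DNA library in Tris/NaCl/DTT/glycerol buffer, then washed, crosslinked with 0.1% formaldehyde, proximity-ligated (BsaI/T4 ligase, 1 h, 37 °C), PCR-amplified and sequenced on an Illumina NextSeq500. Binding signal is each hexamer's read frequency for a factor divided by its frequency for the tag-only sample.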
# ELK1 = target: T2, ELK1 (Homo sapiens, UniProt P19419 1-428); settings: protein: recombinant; tags: N-terminal GST; dsDNA, one strand shown
# T2 sequence: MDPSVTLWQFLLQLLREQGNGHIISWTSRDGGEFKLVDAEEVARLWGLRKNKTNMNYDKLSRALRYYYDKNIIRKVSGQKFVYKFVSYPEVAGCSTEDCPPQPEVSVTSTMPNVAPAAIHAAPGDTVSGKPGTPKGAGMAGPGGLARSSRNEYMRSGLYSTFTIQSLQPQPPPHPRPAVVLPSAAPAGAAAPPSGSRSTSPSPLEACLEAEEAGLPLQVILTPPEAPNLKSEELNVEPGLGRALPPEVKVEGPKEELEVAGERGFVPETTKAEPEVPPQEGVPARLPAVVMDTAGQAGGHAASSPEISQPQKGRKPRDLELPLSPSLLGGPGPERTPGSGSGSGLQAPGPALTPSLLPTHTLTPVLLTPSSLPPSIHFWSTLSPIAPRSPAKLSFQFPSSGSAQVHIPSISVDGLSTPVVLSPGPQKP
# Procedure, shortened: as §1
# GABPA = target: T3, GABPA (Homo sapiens, UniProt Q06546 1-454); settings: protein: recombinant; tags: N-terminal GST; dsDNA, one strand shown
# T3 sequence: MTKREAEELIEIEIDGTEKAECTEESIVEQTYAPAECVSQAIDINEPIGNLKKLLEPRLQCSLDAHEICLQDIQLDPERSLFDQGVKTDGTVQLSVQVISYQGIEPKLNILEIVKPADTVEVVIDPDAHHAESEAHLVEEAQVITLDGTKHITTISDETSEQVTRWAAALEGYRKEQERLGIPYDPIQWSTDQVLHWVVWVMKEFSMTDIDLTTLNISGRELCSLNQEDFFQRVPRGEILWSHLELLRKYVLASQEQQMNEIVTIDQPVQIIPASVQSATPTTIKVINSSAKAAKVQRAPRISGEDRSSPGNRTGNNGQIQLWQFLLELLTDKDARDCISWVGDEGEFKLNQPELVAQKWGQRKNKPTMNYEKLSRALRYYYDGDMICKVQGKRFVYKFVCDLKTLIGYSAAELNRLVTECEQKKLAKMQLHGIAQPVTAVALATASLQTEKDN
# Procedure, shortened: as §1
# ERG = target: T4, ERG (Homo sapiens, UniProt P11308 1-479); settings: protein: recombinant; tags: N-terminal GST; dsDNA, one strand shown
# T4 sequence: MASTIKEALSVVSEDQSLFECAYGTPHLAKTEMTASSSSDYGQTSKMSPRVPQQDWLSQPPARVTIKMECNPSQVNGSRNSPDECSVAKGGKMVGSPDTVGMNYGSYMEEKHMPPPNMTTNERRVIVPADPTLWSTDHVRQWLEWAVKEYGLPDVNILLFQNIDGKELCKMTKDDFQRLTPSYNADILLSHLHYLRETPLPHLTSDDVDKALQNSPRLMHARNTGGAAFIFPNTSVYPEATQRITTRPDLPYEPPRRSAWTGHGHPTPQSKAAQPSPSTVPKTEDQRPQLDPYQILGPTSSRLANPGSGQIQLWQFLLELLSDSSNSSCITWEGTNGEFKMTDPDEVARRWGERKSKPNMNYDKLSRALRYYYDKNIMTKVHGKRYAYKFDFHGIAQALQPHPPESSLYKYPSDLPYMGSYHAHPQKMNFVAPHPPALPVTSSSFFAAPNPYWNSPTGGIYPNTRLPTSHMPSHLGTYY
# Procedure, shortened: as §1
# ELF1 = ELF1 (Homo sapiens, UniProt P32519 1-619); settings: protein: recombinant; tags: N-terminal GST; dsDNA, one strand shown
# Procedure, shortened: as §1
# EHF = target: T5, EHF (Homo sapiens, UniProt Q9NZC4 1-300); settings: protein: recombinant; tags: N-terminal GST; dsDNA, one strand shown
# T5 sequence: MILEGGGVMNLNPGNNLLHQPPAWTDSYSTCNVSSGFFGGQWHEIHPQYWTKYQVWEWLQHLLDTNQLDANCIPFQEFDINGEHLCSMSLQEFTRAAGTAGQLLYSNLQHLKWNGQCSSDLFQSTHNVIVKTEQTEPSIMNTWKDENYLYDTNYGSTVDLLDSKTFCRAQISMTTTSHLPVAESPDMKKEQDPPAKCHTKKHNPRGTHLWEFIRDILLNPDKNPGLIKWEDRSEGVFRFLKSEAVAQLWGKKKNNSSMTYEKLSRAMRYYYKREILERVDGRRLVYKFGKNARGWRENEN
# Procedure, shortened: as §1
# SPI1 = SPI1 (Homo sapiens, UniProt P17947 1-270); settings: protein: recombinant; tags: N-terminal GST; dsDNA, one strand shown
# Procedure, shortened: as §1
# SPIB = SPIB (Homo sapiens, UniProt Q01892 1-262); settings: protein: recombinant; tags: N-terminal GST; dsDNA, one strand shown
# Procedure, shortened: as §1
# ELK3 = target: T6, ELK3 (Homo sapiens, UniProt P41970 1-407); settings: protein: recombinant; tags: N-terminal GST; dsDNA, one strand shown
# T6 sequence: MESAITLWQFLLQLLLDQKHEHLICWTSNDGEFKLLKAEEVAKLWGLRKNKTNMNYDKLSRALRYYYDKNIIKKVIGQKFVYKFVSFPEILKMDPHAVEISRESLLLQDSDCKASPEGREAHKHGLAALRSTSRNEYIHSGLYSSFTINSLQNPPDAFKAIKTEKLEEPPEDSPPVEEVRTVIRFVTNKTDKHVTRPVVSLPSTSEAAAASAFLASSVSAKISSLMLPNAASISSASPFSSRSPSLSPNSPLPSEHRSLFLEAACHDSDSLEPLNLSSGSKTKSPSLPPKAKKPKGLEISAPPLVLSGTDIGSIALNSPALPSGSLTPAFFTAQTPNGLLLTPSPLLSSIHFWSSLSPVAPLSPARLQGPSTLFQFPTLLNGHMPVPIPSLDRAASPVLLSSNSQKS
# Procedure, shortened: as §1
# FEV = target: T7, FEV (Homo sapiens, UniProt Q99581 1-238); settings: protein: recombinant; tags: N-terminal GST; dsDNA, one strand shown
# T7 sequence: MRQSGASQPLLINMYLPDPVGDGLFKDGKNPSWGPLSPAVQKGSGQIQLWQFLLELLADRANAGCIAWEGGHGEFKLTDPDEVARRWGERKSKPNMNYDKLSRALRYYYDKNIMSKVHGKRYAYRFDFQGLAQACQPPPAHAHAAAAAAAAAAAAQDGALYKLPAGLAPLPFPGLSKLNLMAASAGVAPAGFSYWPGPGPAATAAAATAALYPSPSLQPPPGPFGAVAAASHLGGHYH
# Procedure, shortened: as §1
# ETV5 = ETV5 (Homo sapiens, UniProt P41161 1-510); settings: protein: recombinant; tags: N-terminal GST; dsDNA, one strand shown
# Procedure, shortened: as §1
# HSF1 = HSF1 (Homo sapiens, UniProt Q00613 1-529); settings: protein: recombinant; tags: N-terminal GST; chain copies: 3; dsDNA, one strand shown
# Procedure, shortened: as §1
# SPIC = target: T8, SPIC (Homo sapiens, UniProt Q8N5J4 1-248); settings: protein: recombinant; tags: N-terminal GST; dsDNA, one strand shown
# T8 sequence: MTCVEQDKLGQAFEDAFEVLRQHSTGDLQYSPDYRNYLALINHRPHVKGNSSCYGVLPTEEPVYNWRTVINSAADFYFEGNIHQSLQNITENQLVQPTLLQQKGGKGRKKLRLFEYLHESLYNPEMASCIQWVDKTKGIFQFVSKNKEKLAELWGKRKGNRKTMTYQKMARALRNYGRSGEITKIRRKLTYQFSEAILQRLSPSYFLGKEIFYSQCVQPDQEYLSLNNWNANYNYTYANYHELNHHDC
# Procedure, shortened: as §1
# ELF4 = ELF4 (Homo sapiens, UniProt Q99607 1-663); settings: protein: recombinant; tags: N-terminal GST; dsDNA, one strand shown
# Procedure, shortened: as §1
# ELK4 = target: T9, ELK4 (Homo sapiens, UniProt P28324-2 1-405); settings: protein: recombinant; tags: N-terminal GST; dsDNA, one strand shown
# T9 sequence: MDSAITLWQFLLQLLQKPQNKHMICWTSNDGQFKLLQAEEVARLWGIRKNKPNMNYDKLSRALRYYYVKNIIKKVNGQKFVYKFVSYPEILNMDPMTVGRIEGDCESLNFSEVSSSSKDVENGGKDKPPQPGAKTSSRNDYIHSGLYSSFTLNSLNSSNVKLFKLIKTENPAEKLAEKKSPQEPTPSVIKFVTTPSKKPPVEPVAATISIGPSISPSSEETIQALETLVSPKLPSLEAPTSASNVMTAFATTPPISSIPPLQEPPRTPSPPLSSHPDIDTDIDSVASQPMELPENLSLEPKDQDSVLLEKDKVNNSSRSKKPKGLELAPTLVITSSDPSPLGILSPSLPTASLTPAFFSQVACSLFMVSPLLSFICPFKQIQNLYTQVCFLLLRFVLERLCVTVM
# Procedure, shortened: as §1
# ETV2 = target: T10, ETV2 (Homo sapiens, UniProt O00321 1-342); settings: protein: recombinant; tags: N-terminal GST; dsDNA, one strand shown
# T10 sequence: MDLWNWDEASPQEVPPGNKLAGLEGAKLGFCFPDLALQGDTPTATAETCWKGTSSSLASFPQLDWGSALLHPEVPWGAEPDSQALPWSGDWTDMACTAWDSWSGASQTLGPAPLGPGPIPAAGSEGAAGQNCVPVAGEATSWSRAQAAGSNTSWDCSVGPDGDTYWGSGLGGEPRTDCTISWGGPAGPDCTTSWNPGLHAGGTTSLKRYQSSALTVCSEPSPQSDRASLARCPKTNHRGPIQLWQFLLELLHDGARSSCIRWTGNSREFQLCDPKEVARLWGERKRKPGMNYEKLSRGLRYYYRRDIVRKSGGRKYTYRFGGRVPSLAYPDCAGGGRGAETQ
# Procedure, shortened: as §1
# ELF3 = target: T11, ELF3 (Homo sapiens, UniProt P78545 1-371); settings: protein: recombinant; tags: N-terminal GST; dsDNA, one strand shown
# T11 sequence: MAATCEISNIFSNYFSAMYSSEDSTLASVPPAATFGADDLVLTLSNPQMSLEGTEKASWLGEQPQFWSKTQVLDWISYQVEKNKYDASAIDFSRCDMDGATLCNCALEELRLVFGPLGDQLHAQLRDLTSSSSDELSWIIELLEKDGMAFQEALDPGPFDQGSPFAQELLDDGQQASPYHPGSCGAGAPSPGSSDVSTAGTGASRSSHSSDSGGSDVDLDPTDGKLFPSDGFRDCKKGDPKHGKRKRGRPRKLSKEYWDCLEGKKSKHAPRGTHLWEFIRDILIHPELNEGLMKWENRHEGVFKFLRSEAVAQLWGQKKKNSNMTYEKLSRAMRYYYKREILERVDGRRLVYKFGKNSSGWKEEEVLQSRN
# Procedure, shortened: as §1
# CRX = CRX (Homo sapiens, UniProt O43186 1-299); settings: protein: recombinant; tags: N-terminal GST; dsDNA, one strand shown
# Procedure, shortened: as §1
# ETV1 = ETV1 (Homo sapiens, UniProt P50549 1-477); settings: protein: recombinant; tags: N-terminal GST; dsDNA, one strand shown
# Procedure, shortened: as §1
# ELF1, sequence (P32519 whole entry): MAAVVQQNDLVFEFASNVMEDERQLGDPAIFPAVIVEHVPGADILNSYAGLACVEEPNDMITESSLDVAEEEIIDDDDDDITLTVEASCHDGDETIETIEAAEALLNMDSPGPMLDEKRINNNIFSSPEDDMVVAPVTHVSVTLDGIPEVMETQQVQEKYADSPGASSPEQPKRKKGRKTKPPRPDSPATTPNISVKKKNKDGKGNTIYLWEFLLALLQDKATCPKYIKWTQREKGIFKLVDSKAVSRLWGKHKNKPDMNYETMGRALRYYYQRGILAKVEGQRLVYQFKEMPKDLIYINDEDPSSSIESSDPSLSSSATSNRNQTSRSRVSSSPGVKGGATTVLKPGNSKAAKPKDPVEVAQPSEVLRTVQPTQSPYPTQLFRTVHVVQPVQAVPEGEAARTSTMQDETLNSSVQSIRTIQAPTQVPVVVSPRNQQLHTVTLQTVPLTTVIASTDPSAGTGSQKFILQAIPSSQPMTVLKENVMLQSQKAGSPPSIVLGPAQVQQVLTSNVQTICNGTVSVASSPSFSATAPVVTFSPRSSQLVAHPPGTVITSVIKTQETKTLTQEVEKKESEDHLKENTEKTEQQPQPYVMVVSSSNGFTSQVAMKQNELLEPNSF
# ETV5, sequence (P41161 whole entry): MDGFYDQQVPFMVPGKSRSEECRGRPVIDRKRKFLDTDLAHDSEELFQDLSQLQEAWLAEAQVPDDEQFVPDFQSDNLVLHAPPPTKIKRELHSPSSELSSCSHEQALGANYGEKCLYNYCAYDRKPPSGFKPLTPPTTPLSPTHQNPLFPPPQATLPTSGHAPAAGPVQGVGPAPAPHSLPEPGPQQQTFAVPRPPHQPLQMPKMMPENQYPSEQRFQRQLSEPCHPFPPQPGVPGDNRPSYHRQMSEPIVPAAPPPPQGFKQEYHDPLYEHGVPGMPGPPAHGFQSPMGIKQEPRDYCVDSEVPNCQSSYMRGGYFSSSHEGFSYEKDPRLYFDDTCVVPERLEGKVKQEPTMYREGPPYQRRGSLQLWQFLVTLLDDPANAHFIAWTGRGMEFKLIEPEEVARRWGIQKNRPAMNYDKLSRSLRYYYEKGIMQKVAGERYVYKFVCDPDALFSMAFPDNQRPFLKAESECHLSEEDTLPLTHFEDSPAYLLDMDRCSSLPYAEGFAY
# SPIB, sequence (Q01892 whole entry): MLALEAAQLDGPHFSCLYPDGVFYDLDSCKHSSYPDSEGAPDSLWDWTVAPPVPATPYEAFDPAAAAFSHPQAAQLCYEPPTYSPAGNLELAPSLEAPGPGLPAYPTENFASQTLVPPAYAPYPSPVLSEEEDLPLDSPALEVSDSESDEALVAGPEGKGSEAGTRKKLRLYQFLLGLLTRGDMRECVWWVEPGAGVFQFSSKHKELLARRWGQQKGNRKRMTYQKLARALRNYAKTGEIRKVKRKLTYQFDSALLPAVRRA
# ELF4, sequence (Q99607 whole entry): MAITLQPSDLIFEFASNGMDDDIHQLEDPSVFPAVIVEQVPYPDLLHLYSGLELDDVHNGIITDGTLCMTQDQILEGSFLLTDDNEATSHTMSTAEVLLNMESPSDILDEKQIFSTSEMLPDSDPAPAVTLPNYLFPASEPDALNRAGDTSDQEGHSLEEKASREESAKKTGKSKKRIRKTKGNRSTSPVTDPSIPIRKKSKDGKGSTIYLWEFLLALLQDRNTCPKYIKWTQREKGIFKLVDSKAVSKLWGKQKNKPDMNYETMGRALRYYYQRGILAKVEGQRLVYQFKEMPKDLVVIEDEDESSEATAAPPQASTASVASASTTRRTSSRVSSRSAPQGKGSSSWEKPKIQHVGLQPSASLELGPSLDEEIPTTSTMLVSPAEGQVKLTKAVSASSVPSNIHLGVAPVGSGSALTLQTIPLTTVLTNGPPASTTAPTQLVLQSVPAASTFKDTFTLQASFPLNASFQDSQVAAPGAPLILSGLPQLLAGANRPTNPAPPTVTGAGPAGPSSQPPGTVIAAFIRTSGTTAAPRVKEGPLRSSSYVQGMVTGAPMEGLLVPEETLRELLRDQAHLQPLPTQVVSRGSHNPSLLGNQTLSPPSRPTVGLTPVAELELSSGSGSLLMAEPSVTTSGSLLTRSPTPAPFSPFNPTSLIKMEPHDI
# CRX, sequence (O43186 whole entry): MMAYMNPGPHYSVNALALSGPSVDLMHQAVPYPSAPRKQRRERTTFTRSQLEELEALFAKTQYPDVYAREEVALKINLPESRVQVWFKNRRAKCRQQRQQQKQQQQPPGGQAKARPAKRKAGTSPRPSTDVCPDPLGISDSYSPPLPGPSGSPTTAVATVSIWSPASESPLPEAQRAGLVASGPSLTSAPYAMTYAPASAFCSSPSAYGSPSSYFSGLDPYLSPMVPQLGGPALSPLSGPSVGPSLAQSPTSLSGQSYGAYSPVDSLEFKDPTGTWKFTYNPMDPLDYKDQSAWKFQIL
# ETV1, sequence (P50549 whole entry): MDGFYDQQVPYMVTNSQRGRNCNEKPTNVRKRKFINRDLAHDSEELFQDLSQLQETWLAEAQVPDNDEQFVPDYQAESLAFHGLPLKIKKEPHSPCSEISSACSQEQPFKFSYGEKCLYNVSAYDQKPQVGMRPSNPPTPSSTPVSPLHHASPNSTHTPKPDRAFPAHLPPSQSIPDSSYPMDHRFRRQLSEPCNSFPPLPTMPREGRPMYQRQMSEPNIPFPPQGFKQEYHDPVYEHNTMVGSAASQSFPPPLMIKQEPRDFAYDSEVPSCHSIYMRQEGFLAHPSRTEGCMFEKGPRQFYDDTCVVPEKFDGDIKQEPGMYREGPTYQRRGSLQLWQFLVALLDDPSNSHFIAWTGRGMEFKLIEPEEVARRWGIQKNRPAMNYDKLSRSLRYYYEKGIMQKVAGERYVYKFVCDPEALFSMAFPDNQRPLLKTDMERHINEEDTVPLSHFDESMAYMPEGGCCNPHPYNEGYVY
# HSF1, sequence (Q00613 whole entry): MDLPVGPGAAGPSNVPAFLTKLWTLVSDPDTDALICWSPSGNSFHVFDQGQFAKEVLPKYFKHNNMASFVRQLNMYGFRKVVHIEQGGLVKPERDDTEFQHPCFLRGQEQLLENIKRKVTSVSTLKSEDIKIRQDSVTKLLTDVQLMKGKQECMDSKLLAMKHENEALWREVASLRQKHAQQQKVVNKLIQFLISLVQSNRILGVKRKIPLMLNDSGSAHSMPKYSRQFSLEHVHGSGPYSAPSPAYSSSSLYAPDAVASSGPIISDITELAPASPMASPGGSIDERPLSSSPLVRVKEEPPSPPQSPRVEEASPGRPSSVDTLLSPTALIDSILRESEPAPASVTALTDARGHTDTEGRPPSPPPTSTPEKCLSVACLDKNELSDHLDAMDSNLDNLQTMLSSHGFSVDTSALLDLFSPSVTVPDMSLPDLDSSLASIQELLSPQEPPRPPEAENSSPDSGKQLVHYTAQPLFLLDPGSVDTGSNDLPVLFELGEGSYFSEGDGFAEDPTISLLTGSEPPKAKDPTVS
sequence,measurement,setting,value
TCTCGA,binding signal,FLI1,"1.35 fold enrichment (6-mer frequency, TF over GST control)"
same,binding signal,ELK1,"1.34 fold enrichment (6-mer frequency, TF over GST control)"
same,binding signal,GABPA,"1.42 fold enrichment (6-mer frequency, TF over GST control)"
same,binding signal,ERG,"1.38 fold enrichment (6-mer frequency, TF over GST control)"
same,binding signal,ELF1,"1.41 fold enrichment (6-mer frequency, TF over GST control)"
same,binding signal,EHF,"1.37 fold enrichment (6-mer frequency, TF over GST control)"
same,binding signal,SPI1,"1.36 fold enrichment (6-mer frequency, TF over GST control)"
same,binding signal,SPIB,"1.43 fold enrichment (6-mer frequency, TF over GST control)"
same,binding signal,ELK3,"1.31 fold enrichment (6-mer frequency, TF over GST control)"
same,binding signal,FEV,"1.23 fold enrichment (6-mer frequency, TF over GST control)"
same,binding signal,ETV5,"1.4 fold enrichment (6-mer frequency, TF over GST control)"
same,binding signal,HSF1,"5.05 fold enrichment (6-mer frequency, TF over GST control)"
same,binding signal,SPIC,"1.35 fold enrichment (6-mer frequency, TF over GST control)"
same,binding signal,ELF4,"1.51 fold enrichment (6-mer frequency, TF over GST control)"
same,binding signal,ELK4,"1.46 fold enrichment (6-mer frequency, TF over GST control)"
same,binding signal,ETV2,"1.27 fold enrichment (6-mer frequency, TF over GST control)"
same,binding signal,ELF3,"1.35 fold enrichment (6-mer frequency, TF over GST control)"
same,binding signal,CRX,"2.28 fold enrichment (6-mer frequency, TF over GST control)"
same,binding signal,ETV1,"1.47 fold enrichment (6-mer frequency, TF over GST control)"
